Experimental data: PubChem BioAssay
Records with an inconclusive call do not appear. Calls of active or inactive are those of the source.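 How the source made its calls, unless noted: active means Her2 level under about 52% in both replicate screens, with viability over 70% of control (limit read from the data); inconclusive means Her2 under the limit in one screen only, or viability under 70%; inactive means Her2 level above the set limit.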

How the values were obtained:
[1] = Her2 expression decrease, cell viability multiplex – SKBR3 breast tumor cells, AlphaScreen, ATP viability, primary screen (AID 461); conditions: SKBR3 Her2 protein level, 18-24 h, measured here: SKBR3 viability, ATP luminescence, at 10 µM;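 on Her2 level: lower value means less Her2 protein in the cells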;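 on viability: percent of carrier control wells set as 100% viability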
[2] = target: Receptor tyrosine-protein kinase erbB-2 (Homo sapiens) (UniProt P04626); assay: as above; conditions: 18-24 h, at 10 µM, stronger effect = lower value
[3] = reduced viability of SK-BR-3 breast cancer cells – cell-based, 24 h, human, pilot screen (AID 572;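 active means viability at or below 10% of carrier control in both of two separate runs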;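 further: compound exposure lasted between 18 and 24 h rather than exactly 24 h; 100% = carrier-treated control wells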); conditions: SK-BR-3 viability, CellTiter-Glo luminescence, at 10 µM, stronger effect = lower value
[4] = HUVEC growth inhibition – cell-based, human, primary screen (AID 575;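 active means viability at or below 30% in both replicate assays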;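 further: 100% = median of untreated cell wells with 0.1% DMSO on each plate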); conditions: HUVEC proliferation, CellTiter-Glo luminescence, 72 h; at 10 µM; stronger effect = lower value
[5] = H69AR cell proliferation blockers – human, duplicate replicates, primary screen (AID 580;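 active means viability at or under a set limit in both replicates, limit being median viability minus 3 SD, cut at about 48% in these data, passing the limit was not always enough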;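 further: 100% = mean luminescence of untreated wells and 0% = no signal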); conditions: H69AR lung tumor cells viability, ATP luminescence, 72 h; at 10 µM; stronger effect = lower value
[6] = MRP1 drug-resistance reversers in H69AR cells – cell-based, doxorubicin co-treatment, pilot screen (AID 601;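 active means viability loss from added drug above about 55%, and viability with drug at most 40%, in both replicates, limit read from the data, passing the limit was not always enough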); conditions: CellTiter-Glo, 72 h, at 10 µM; for differential viability (reversal): stronger effect = higher value
[7] = yeast transport mutant growth inhibition pilot in 384-well plates, post-Golgi transport modulator project (AID 636; in the data active means inhibition above about 31%); conditions: absorbance 615 nm, about 18 h, stronger effect = higher value
[8] = growth suppression of yeast trafficking mutant, preliminary HTS, modulators of trafficking downstream of Golgi apparatus project, 1536-format plate, OD 615 nm (AID 637; in the data active means inhibition above about 30%); conditions: yeast transport mutant growth, absorbance 615 nm, 18 h; stronger effect = higher value
[9] = S. cerevisiae growth inhibition in permissive medium (OD615), pilot counter-assay for S. cerevisiae lifespan shortening project, permissive growth control (AID 705;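 active means growth inhibition above 25% in both replicates, a cutoff set 3 SD above the mean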); conditions: OD615, 24 h, at 10 µM, stronger effect = higher value
[10] = S. cerevisiae growth inhibition in restrictive medium, OD615, pilot screen, restrictive growth control, yeast lifespan reduction project (AID 706;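 active means growth inhibition above a set limit, 3 SD over mean compound inhibition, in both replicates, cut at about 43% in these data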;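 further: modified DeaD lifespan yeast strain shifted to restrictive glucose medium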); conditions: OD615, 48 h, at 10 µM, stronger effect = higher value
[11] = doxorubicin toxicity protection in MRP-1 cells – H69AR cells, CellTiter-Glo, duplicate, MRP-1 activator project, pilot screen (AID 807;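 active means viability increase at or above a cutoff of the median across tested compounds plus 3 SD, cut at about 8.5% in these data, passing the limit was not always enough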;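 further: compound pretreatment 18-22 h then 72 h combined with doxorubicin; 0% = doxorubicin alone and 100% = vehicle without doxorubicin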); conditions: H69AR viability with doxorubicin, CellTiter-Glo luminescence; at 10 µM; stronger effect = higher value
[12] = viability of HCT116 without oncogenic beta-catenin – human colon tumor cells, pilot screen (AID 823;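 active means cell viability at or below a set limit in both duplicate runs, the limit being the all-compound median minus 4 SD, cut at about 23% in these data, passing the limit was not always enough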;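 further: 0% = wells killed by 20 µM Hyamine and 100% = untreated DMSO cell wells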); conditions: HCT116 beta-catenin knockout viability, CellTiter-Glo, 60 h; at 10 µM; stronger effect = lower value
[13] = viability of PTEN-null HCT116 cells – cell-based, HCT116 clonal line, CellTiter-Glo, pilot screen (AID 824;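 active means viability at or below 27.92% in each of two runs, the all-compound median minus 4 SD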;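 further: 0% = 20 µM Hyamine control and 100% = vehicle cell control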); conditions: HCT116 PTEN-deleted viability, 60 h, at 10 µM, stronger effect = lower value
[14] = RAM pathway blockade in budding yeast – dse1pr::URA3 reporter, 5-FOA selection, pilot screen (AID 869;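 active means inhibition over a set limit, the all-compound mean plus 3 SD, in both replicate runs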;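 further: 0% = DMSO wells with no growth and 100% = 10 µM 1-NA-PP1 with full growth; RAM network block rescues cells from 5-FOA so hits raise OD615 growth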); conditions: S. cerevisiae dse1pr::URA3 5-FOA growth, OD615, 2 d; at 10 µM; stronger effect = higher value; strain carries analog-sensitive mutant Cbk1 kinase
[15] = RAM signaling pathway blockade in yeast – S. cerevisiae, Pdr1DBD-CYC8 efflux-inhibited sensitized strain, primary screen (AID 1298;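 active means RAM network inhibition above 8.4% in each of two replicates, 3 SD over the compound average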;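 further: 0% = DMSO untreated cells without growth and 100% = 10 µM 1-NA-PP1 full growth; higher means more yeast growth rescued from 5-FOA killing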); conditions: S. cerevisiae cbk1-as DSE1-URA3 strain, 5-FOA growth OD615, 2 d; at 50 µM; stronger effect = higher value
[16] = H69AR cells + 2 uM doxorubicin, measured here: viability with 2 uM doxorubicin, stronger effect = lower value
[17] = H69AR cells, compound alone cytotoxicity

Chain of Receptor tyrosine-protein kinase erbB-2 (Homo sapiens) (P04626 whole entry, looked up): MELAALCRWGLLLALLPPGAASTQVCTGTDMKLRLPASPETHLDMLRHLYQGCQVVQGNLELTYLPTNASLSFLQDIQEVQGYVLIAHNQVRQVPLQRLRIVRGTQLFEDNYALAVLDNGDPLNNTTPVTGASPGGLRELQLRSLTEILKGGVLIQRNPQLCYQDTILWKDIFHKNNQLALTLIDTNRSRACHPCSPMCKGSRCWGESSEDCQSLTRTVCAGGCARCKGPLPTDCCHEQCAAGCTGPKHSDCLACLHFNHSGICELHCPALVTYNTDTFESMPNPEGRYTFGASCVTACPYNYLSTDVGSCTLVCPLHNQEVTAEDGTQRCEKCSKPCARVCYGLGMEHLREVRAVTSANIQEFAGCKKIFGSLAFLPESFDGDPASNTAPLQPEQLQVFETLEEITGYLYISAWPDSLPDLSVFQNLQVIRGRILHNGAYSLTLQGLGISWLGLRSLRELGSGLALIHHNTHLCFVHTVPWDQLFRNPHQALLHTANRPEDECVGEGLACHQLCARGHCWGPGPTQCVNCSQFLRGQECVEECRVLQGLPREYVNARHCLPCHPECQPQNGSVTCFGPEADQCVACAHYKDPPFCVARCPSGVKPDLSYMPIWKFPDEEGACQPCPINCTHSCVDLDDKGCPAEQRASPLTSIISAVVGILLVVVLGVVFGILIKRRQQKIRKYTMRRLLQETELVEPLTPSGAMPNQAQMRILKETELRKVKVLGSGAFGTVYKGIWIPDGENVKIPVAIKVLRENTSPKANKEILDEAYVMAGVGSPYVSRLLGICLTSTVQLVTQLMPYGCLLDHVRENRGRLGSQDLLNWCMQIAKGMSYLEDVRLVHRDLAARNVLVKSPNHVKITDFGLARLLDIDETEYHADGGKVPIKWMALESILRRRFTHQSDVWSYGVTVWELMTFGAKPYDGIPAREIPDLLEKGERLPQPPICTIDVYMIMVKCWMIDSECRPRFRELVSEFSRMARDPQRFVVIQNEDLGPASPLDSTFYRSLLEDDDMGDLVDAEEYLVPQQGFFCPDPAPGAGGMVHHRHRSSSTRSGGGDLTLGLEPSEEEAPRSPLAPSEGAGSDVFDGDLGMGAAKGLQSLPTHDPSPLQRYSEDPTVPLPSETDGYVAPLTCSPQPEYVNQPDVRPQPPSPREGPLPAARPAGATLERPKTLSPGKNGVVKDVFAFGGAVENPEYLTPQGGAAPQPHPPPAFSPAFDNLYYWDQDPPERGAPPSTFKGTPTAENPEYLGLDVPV

Row | Structure (SMILES) | viability [1] | Her2 level [2] | viability [3] | viability [4] | viability [5] | differential viability (reversal) ([6]; H69AR cells + 2 uM doxorubicin) | viability [6, 16] | viability [6, 17] | inhibition [7] | inhibition [8] | growth inhibition [9] | growth inhibition [10] | viability increase [11] | viability [12] | viability [13] | inhibition [14] | RAM network inhibition [15]
1 | Cc1cccc(N2C(=O)CC(N3CCN(c4cccc(C(F)(F)F)c4)CC3)C2=O)c1 (stereo not drawn) | 94.5% | 74.5% (inactive) | 94.5% (inactive) | 73.2% (inactive) | 96.9% (inactive) | 6.09% (inactive) | 90.8% | 96.9% | -2.86% (inactive) | -9% (inactive) | -12.6% (inactive) | -8.65% (inactive) | 3.91% (inactive) | 97.3% (inactive) | 97.8% (inactive) | 1.32% (inactive) | 5.57% (inactive)
2 | Cc1cccc(Cn2c(SCCN3CCCCC3)nc3c2c(=O)[nH]c(=O)n3C)c1 | 75% | 96.5% (inactive) | 75% (inactive) | 75.6% (inactive) | 73.7% (inactive) | -6.01% (inactive) | 79.8% | 73.7% | -1.73% (inactive) | 5.5% (inactive) | -16.1% (inactive) | -11.3% (inactive) | -2.89% (inactive) | 92.4% (inactive) | 83.1% (inactive) | 2.78% (inactive) | 0.26% (inactive)
3 | COc1ccccc1CNC(=O)C1CCCN(S(=O)(=O)c2cccc3cccnc23)C1 (stereo not drawn) | 92.5% | 98.5% (inactive) | 92.5% (inactive) | 111% (inactive) | 92% (inactive) | -0.39% (inactive) | 92.3% | 92% | -4.53% (inactive) | -2.17% (inactive) | -5.17% (inactive) | -12.7% (inactive) | -3.42% (inactive) | 90.6% (inactive) | 91.6% (inactive) | 3.08% (inactive) | 6.37% (inactive)
4 | CCn1c(SCC(=O)Nc2cccc(C)c2)nc2c(c1=O)SC(C)C2 (stereo not drawn) | 90% | 88% (inactive) | 90% (inactive) | 99% (inactive) | 76.7% (inactive) | 3.39% (inactive) | 73.3% | 76.7% | -3.07% (inactive) | -0.67% (inactive) | -3.52% (inactive) | -4.62% (inactive) | -3.09% (inactive) | 95.1% (inactive) | 88.9% (inactive) | 2.52% (inactive) | 10.2% (inactive)
5 | CN1CCN(C(=O)c2ccc(CS(=O)(=O)c3c(Cl)cccc3Cl)o2)CC1 | 98.5% | 88.5% (inactive) | 98.5% (inactive) | 97.4% (inactive) | 94.3% (inactive) | 8.46% (inactive) | 85.8% | 94.3% | -2% (inactive) | -2.46% (inactive) | -7.05% (inactive) | -12% (inactive) | 0.72% (inactive) | 103% (inactive) | 96% (inactive) | 1.41% (inactive) | 0.22% (inactive)
6 | O=C(CSc1nnc2ccccn12)c1ccccc1 | 99% | 88% (inactive) | 99% (inactive) | 88.8% (inactive) | 94.5% (inactive) | 14.1% (inactive) | 80.3% | 94.5% | -4.27% (inactive) | -3.44% (inactive) | -13.8% (inactive) | -10.6% (inactive) | 0.47% (inactive) | 109% (inactive) | 102% (inactive) | 1.23% (inactive) | 2.3% (inactive)
7 | Cc1nc2c(-c3ccccc3)c(C)nn2c(C)c1CCC(=O)NCc1ccco1 | 101% | 100% (inactive) | 101% (inactive) | 88.2% (inactive) | 90.8% (inactive) | 14.2% (inactive) | 76.6% | 90.8% | -0.9% (inactive) | -2.5% (inactive) | -4.98% (inactive) | 5.46% (inactive) | -3.51% (inactive) | 98.9% (inactive) | 101% (inactive) | 1.4% (inactive) | 5.36% (inactive)
8 | CCCc1cc(=O)oc2c(C)c3occ(C)c3cc12 | 112% | 99.5% (inactive) | 112% (inactive) | 64.8% (inactive) | 98.2% (inactive) | 4.94% (inactive) | 93.3% | 98.2% | -0.68% (inactive) | -3.02% (inactive) | -2.79% (inactive) | 0.83% (inactive) | -4.59% (inactive) | 77.4% (inactive) | 79.5% (inactive) | 3.16% (inactive) | 3.02% (inactive)
9 | CCn1c(=O)cc(OCC(=O)Nc2nc(C)cs2)c2ccccc21 | 83.5% | 84.5% (inactive) | 83.5% (inactive) | 61.6% (inactive) | 94.8% (inactive) | 2.11% (inactive) | 92.7% | 94.8% | -3.73% (inactive) | -1.67% (inactive) | -10.5% (inactive) | -9.12% (inactive) | -2.41% (inactive) | 93.2% (inactive) | 86.9% (inactive) | 1.33% (inactive) | 2.84% (inactive)
10 | COCCn1cc(C(=O)c2ccccc2OCC(=O)Nc2cc(C)on2)cc(C#N)c1=O | 82.5% | 115% (inactive) | 82.5% (inactive) | 89% (inactive) | 108% (inactive) | 6.63% (inactive) | 102% | 108% | -2.76% (inactive) | -1.17% (inactive) | -25.8% (inactive) | -14% (inactive) | -0.5% (inactive) | 92.9% (inactive) | 99.5% (inactive) | 1.68% (inactive) | 3.2% (inactive)
11 | Cn1c(C(=O)NCCCN2CCN(c3ccc(F)cc3)CC2)cc2c(=O)n(C)c3ccccc3c21 | 81% | 90% (inactive) | 81% (inactive) | 65.7% (inactive) | 84.1% (inactive) | 4.36% (inactive) | 79.8% | 84.1% | -3.07% (inactive) | 0% (inactive) | -6.23% (inactive) | 7.21% (inactive) | -5.3% (inactive) | 67.8% (inactive) | 70.1% (inactive) | -0.495% (inactive) | 1.71% (inactive)
12 | Cc1ccc(S(=O)(=O)N2CCC(C(=O)N3CCN(Cc4ccccc4)CC3)CC2)cc1 | 99% | 91% (inactive) | 99% (inactive) | 100% (inactive) | 85.3% (inactive) | -15.4% (inactive) | 101% | 85.3% | -1.73% (inactive) | -0.33% (inactive) | -8.33% (inactive) | 0.335% (inactive) | 1.01% (inactive) | 90.5% (inactive) | 92.6% (inactive) | 2.2% (inactive) | 4.44% (inactive)
13 | CCc1cccc(NC(=O)CCc2nc(-c3cccs3)no2)c1 | 108% | 107% (inactive) | 108% (inactive) | 95.4% (inactive) | 101% (inactive) | 15.6% (inactive) | 85.1% | 101% | -3.47% (inactive) | -0.98% (inactive) | -1.88% (inactive) | -1.74% (inactive) | -1.34% (inactive) | 95.6% (inactive) | 97.6% (inactive) | 0.515% (inactive) | -1.4% (inactive)
14 | O=C(NC1CCCC1)C1CCCN(S(=O)(=O)c2cccc3cccnc23)C1 (stereo not drawn) | 102% | 116% (inactive) | 102% (inactive) | 115% (inactive) | 98.8% (inactive) | 3.92% (inactive) | 94.8% | 98.8% | -5.07% (inactive) | 4.33% (inactive) | -9.46% (inactive) | 1.54% (inactive) | -1.04% (inactive) | 100% (inactive) | 99.3% (inactive) | 0.7% (inactive) | 5.53% (inactive)
15 | CCCCc1ccc(NC(=O)C2CCCO2)cc1 (stereo not drawn) | 92% | 122% (inactive) | 92% (inactive) | 93.5% (inactive) | 103% (inactive) | 20.8% (inactive) | 82.2% | 103% | -4.87% (inactive) | -5.33% (inactive) | 2.46% (inactive) | 2.07% (inactive) | 2.53% (inactive) | 100% (inactive) | 94.5% (inactive) | 1.05% (inactive) | 3.17% (inactive)
16 | O=C1CN(c2nc3ccccc3n3cnnc23)CC(=O)N1CCc1ccccc1 | 91.5% | 100% (inactive) | 91.5% (inactive) | 104% (inactive) | 102% (inactive) | 12% (inactive) | 90.2% | 102% | -0.38% (inactive) | -1.17% (inactive) | -6.92% (inactive) | -3.06% (inactive) | 0.25% (inactive) | 102% (inactive) | 95.9% (inactive) | 3.38% (inactive) | 5.88% (inactive)
17 | Cc1ccc(C)n1-n1c(C)nc2sc(-c3ccccc3)cc2c1=O | 89% | 106% (inactive) | 89% (inactive) | 80.3% (inactive) | 81.9% (inactive) | -8.97% (inactive) | 90.8% | 81.9% | -0.38% (inactive) | 2.67% (inactive) | -3.25% (inactive) | -27.4% (inactive) | 1.12% (inactive) | 54.6% (inactive) | 61% (inactive) | 0.52% (inactive) | 9.68% (inactive)
18 | Cc1nnc2n(-c3ccc(Cl)cc3)c(=O)c3c4c(sc3n12)CN(C)CC4 | 84% | 98% (inactive) | 84% (inactive) | 103% (inactive) | 91.6% (inactive) | -11.4% (inactive) | 103% | 91.6% | -4.94% (inactive) | -4.1% (inactive) | -4.76% (inactive) | -10.1% (inactive) | -1.73% (inactive) | 112% (inactive) | 93.1% (inactive) | 0.945% (inactive) | 2.13% (inactive)
19 | N#Cc1cc2c(nc1SCC(=O)N1CCCCC1)CCCC2 | 85% | 130% (inactive) | 85% (inactive) | 88.3% (inactive) | 87.6% (inactive) | 1.21% (inactive) | 86.4% | 87.6% | 3.51% (inactive) | -6.67% (inactive) | -16.8% (inactive) | -1.56% (inactive) | -1.73% (inactive) | 93% (inactive) | 91.3% (inactive) | 3.67% (inactive) | 2.13% (inactive)
